Screening data: PubChem BioAssay, NMMLSC
An excerpt weighted towards active compounds, which were near 1.2% of everything screened.
RGS16-Gao HTS – modulators of RGS16 binding to Galphao, primary screen, biochemical, human proteins, multiplexed bead flow cytometry; bead-based flow cytometry RGS16-Galphao binding, fluorescence; actives lie on both sides; binding response (% of control), % at 10 µM; hit rate 0.38% among 220,000;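 also: Galphao activated by GDP with aluminum fluoride before binding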
Avidin bead fluor – green autofluorescence of compounds with avidin beads – biophysical, 488/530 nm, flow cytometry, artefact control, profiling panel; compound fluorescence 488/530 nm; stronger effect = higher value; fluorescence (KMESF) at 10 µM; hit rate 0.38% among 220,000; AID 1775, 2009; in the data active = fluorescence above about 47
RGS7-Gao reg – RGS7-Galphao binding modulators, primary screen, biochemical, multiplexed bead flow cytometry. Guanine nucleotide-binding protein G(o) subunit alpha (Homo sapiens), P09471. hit rate 0.35% among 220,000. actives lie on both sides. binding response (% of control), % at 10 µM. AID 1439, 2008; in the data active = binding response below about 49% or above about 150%; inconclusive = no clear call, values can overlap the other calls; inactive = in between;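 also: fluorescent Galphao held in activated GDP-AlF4 state binding bead-coupled RGS7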
Target sequence (P09471 whole entry, looked up): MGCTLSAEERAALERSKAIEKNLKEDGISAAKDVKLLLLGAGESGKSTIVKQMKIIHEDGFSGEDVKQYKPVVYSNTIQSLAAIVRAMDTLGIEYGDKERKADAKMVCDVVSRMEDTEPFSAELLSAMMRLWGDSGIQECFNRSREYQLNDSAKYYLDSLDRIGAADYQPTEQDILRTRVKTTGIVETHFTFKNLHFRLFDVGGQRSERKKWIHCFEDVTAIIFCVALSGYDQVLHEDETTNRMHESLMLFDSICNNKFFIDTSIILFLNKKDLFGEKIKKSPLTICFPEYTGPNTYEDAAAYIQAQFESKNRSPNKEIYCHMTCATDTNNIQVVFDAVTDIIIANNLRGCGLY
RGS4-Gao reg – modulators of RGS4 binding to Galphao, primary screen, biochemical, multiplexed bead flow cytometry. AID 1415, 2008. binding response (% of control), % at 10 µM. Guanine nucleotide-binding protein G(o) subunit alpha (Homo sapiens), P09471. hit rate 0.33% among 220,000. actives lie on both sides; in the data active = binding response below about 49% or above about 150%; inactive = in between;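 also: fluorescent Galphao activated with aluminum fluoride binding bead-coupled RGS4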
RGS8-Gao – RGS8-Galphao binding modulators, primary screen, biochemical, multiplexed bead flow cytometry; Guanine nucleotide-binding protein G(o) subunit alpha (Homo sapiens), P09471; actives lie on both sides; response (percent of control binding), % at 10 µM; hit rate 0.34% among 220,000; AID 1423, 2008; in the data active = response below about 60% or above about 140%; inactive = in between;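 also: Galphao activated as the GDP aluminium fluoride complex binding bead-coupled RGS8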
GSH fluor – compound fluorescence on glutathione beads, profiling panel, artefact control, biophysical, 488/530 nm, flow cytometry. GSH beads flow cytometry, compound fluorescence 488/530 nm; stronger effect = higher value. AID 1776, 2009. fluorescence (KMESF) at 10 µM. hit rate 0.25% among 190,000; in the data active = fluorescence above about 89;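 also: glutathione beads carrying GST-tagged Bcl family fusion proteins plus one bare bead set; values are compound well signal with DMSO vehicle wells as background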
RGS-Gao – modulators of RGS–Galpha-o binding, primary screen, biochemical, multiplexed beads, flow cytometry, RGS4/7/8/16/19; shares compounds with RGS16-Gao HTS; multiplexed bead flow cytometry; RGS4–Galpha-o binding response, % at 10 µM; hit rate 99% among 1,600;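 also: fluorescently labeled Galpha-o bound to GDP with aluminium fluoride binding biotinylated RGS beads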
Avidin counter – disruption of biotin probe capture by avidin, counter-screen for RGS protein interaction modulators, biochemical, flow cytometry, bead-based. shares compounds with RGS16-Gao HTS. streptavidin beads, fluorescein-biotin binding. inhibition, % at 10 µM. 1,700 tested, under 10 active. AID 1783, 2009;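 active = inhibition above 50%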;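 also: median green fluorescence of gated singlet beads compared with DMSO control wells; 0% = DMSO wells and 100% = complete loss of bead fluorescence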
RGS8-Gao single – RGS8-Galphao binding modulators, confirmation, biochemical, multiplexed bead flow cytometry, single concentration; shares compounds with RGS16-Gao HTS; bead-based flow cytometry RGS8-Galphao binding, fluorescence; actives lie on both sides; binding response (% of control), % at 10 µM; hit rate 3% among 1,700; AID 1836, 2009; in the data active = binding response below about 72% or above about 130%; inactive = in between;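 also: Galphao activated as GDP AlF4 complex before binding bead RGS8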
RGS7-Gao confirm – RGS7-Galphao binding modulators, confirmation, biochemical, multiplexed bead flow cytometry, single concentration; response (percent of control binding), % at 10 µM; shares compounds with RGS16-Gao HTS; hit rate 7.8% among 1,700; bead-based flow cytometry RGS7-Galphao binding; actives lie on both sides; in the data active = response below about 75% or above about 130%; inactive = in between;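 also: fluorescent Galphao activated with GDP and aluminum fluoride binding bead-coupled RGS7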
RGS16-Gao single – modulators of RGS16-Galphao protein binding, confirmation, biochemical, single concentration, multiplexed bead flow cytometry | AID 1838, 2009 | bead-based flow cytometry; actives lie on both sides | hit rate 4% among 1,700 | shares compounds with RGS16-Gao HTS | response (% of control binding), % at 10 µM; in the data active = response below about 74% or above about 130%; inactive = in between;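 also: Galphao activated as the GDP aluminium fluoride complex binding bead-coupled RGS16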
RGS4-Gao single – modulators of RGS4-Galphao protein binding, confirmation, biochemical, single concentration, multiplexed bead flow cytometry; shares compounds with RGS16-Gao HTS; actives lie on both sides; binding response (% of control), % at 10 µM; hit rate 4% among 1,700; AID 1840, 2009; in the data active = binding response below about 74% or above about 130%; inactive = in between
RGS19-Gao conf – regulators of RGS19-Galphao binding, confirmation, biochemical, single point, multiplexed bead flow cytometry. AID 1841, 2009. bead-based flow cytometry RGS19-Galphao binding; actives lie on both sides. response (percent of control binding), % at 10 µM. shares compounds with RGS16-Gao HTS. hit rate 5% among 1,700; in the data active = response below about 50% or above about 160%; inactive = in between;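 also: 100% = no compound control and 0% = blank background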
Target sequence (P09471 whole entry, looked up): as above
Target sequence (P49795 whole entry, looked up): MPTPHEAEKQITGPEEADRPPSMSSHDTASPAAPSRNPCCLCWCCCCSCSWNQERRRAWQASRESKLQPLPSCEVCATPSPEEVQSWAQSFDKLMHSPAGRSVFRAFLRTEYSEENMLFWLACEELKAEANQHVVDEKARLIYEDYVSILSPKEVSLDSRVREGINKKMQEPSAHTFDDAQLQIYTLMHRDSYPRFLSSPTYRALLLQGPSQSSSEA
* = called active by the depositor; ? = inconclusive; · = not tested or not shown; ! = not confirmed by another sample; [ ] = another dose, or the depositor's remark. Unless noted, no rule for the calls is given here.

SMILES | RGS16-Gao HTS | Avidin bead fluor | RGS7-Gao reg | RGS4-Gao reg | RGS8-Gao | GSH fluor | Avidin counter | RGS8-Gao single | RGS7-Gao confirm | RGS16-Gao single | RGS4-Gao single | RGS19-Gao conf | others
Nc1nc(COc2ccc(F)cc2Cl)nc(N2CCCCC2)n1 | 97 | 11 | 100 | 98 | 99 | 11 | · | · | · | · | · | ·
COc1ccc(Oc2ccccc2/C=C/C(=O)O)cc1 | 101 | 33 | 98 | 98 | 100 | 12 | · | · | · | · | · | ·
O=C(COc1ccc(Br)cc1)N1CCN(c2ccc([N+](=O)[O-])c(N3CCCCC3)c2)CC1 | 101 | 12 | 100 | 101 | 101 | 12 | · | · | · | · | · | ·
N#CC(C(=O)OC1CCCCC1)c1nc2ccccc2nc1N1CCOCC1 (stereo unspecified) | 106 | 110* | 171*[activator] | 119 | 96 | 4 | · | · | · | · | · | · | RGS-Gao=119*
Cc1ccc(-n2nc3c(SCCN4CCOCC4)nnc(C)c3c2C)cc1 | 100 | 18 | 100 | 97 | 99 | 17 | · | · | · | · | · | ·
COC(C(=O)Nc1cccc([N+](=O)[O-])c1)c1ccccc1 (stereo unspecified) | 96 | 9 | 92 | 99 | 101 | 12 | · | · | · | · | · | ·
Cc1ccc(CNc2cnn(C34CC5CC(CC(C5)C3)C4)c(=O)c2Cl)cc1 | 5.8* | -2 | 7.4* | 0.2* | 11* | 22 | -1 | 99 | 94 | 98 | 92 | 101
Cc1cc(C(=O)CSc2nnc(-c3cccnc3)n2-c2ccccc2F)c(C)n1C | -0.8*! | 24 | 5.0*! | 6.8*! | 11*! | 10 | 0 | 97 | 113 | 102 | 108 | 101
COc1ccc(N=C2S/C(=C\c3ccc(OCC(=O)O)cc3)C(=O)N2CCc2c[nH]c3ccccc23)cc1 | 101 | 11 | 96 | 96 | 100 | 27 | · | · | · | · | · | ·
Cc1csc(NC(=O)C2C3C=CC(C3)C2C(=O)O)n1 (stereo unspecified) | -20* | -4 | -9.1* | -23* | 10* | 32 | -1 | 99 | 103 | 100 | 100 | 112
Cc1cccc(-c2nc(CSCC(=O)NCCCN3CCOCC3)c(C)o2)c1 | 105 | 7 | 103 | 102 | 100 | 14 | · | · | · | · | · | ·
Cc1ccc(NC(=O)c2cc(C(=O)c3cc(Cl)ccc3O)cn(-c3ccc(C)cc3)c2=O)cc1 | 109 | 12 | 104 | 101 | 106 | 6 | · | · | · | · | · | ·
CCOC(=O)C(NC(C)=O)(Nc1ccc(F)cc1)C(F)(F)F (stereo unspecified) | 119 | 260* | 205*[activator] | 138 | 99 | 37 | 2 | 103 | 108 | 104 | 106 | 106 | RGS-Gao=138*
Cc1cccc(/C(N)=N/OC(=O)C23CC4CC(CC(C4)C2)C3)c1 | 12* | 1 | 82 | 80 | 56* | 13 | -1 | 103 | 103 | 103 | 101 | 104 | RGS-Gao=80*
O=C(O)CC1(CC(=O)NCc2cc(F)cc3c2OCOC3)CCCCC1 | 151 | 8 | ? | 157*[activator] | 129 | · | -2 | 98 | 101 | 94 | 94 | 90
COc1ccc(-n2c(=O)c3ccccc3n(CC(=O)OCc3ccccc3)c2=O)cc1OC | 83 | 12 | 79 | 76 | 102 | 16 | · | · | · | · | · | ·
CC(=O)N(O)CCCCCNC(=O)CCC(=O)N(O)CCCCCNC(=O)CCC(=O)N(O)CCCCCN | 35 | 4 | 55 | 61 | 51* | 22 | -2 | 53* | 58* | 42* | 57* | 64 | RGS-Gao=61*
CCCCNC(=O)NNc1nc(Cl)cc(C)c1C#N | 94 | 7 | 101 | 96 | 98 | 12 | · | · | · | · | · | ·
O=[N+]([O-])c1ccc2nc(SCc3ccccc3Cl)sc2c1 | 95 | 16 | 97 | 93 | 99 | 19 | · | · | · | · | · | ·
COC(=O)C1C/C(=N\NS(=O)(=O)c2ccc(C)cc2)c2ccsc2C1 (stereo unspecified) | 109 | 4 | 100 | 103 | 102 | 7 | · | · | · | · | · | ·
Cc1cccc(CC2S/C(=N/c3ccccn3)NC2=O)c1 (stereo unspecified) | 237 | 6 | 114 | 113 | 142*[activator] | 21 | -1 | 109 | 105 | 106 | 103 | 109 | RGS-Gao=113*
CCNC(=O)NC(=O)C(C)Sc1ncc(C(F)(F)F)cc1Cl (stereo unspecified) | 96 | 8 | 97 | 99 | 99 | 12 | · | · | · | · | · | ·
O=C1c2cccc3c(O)ccc(c23)C(=O)N1Cc1ccccc1 | 186*[activator] | 81* | 164*[activator] | 181*[activator] | 116 | 162* | 2 | 126*[activator] | 264*[activator] | 203*[activator] | 204*[activator] | 219*[activator]
C#CCOC(=O)c1ccc(-n2cncn2)nc1 | 103 | 9 | 99 | 100 | 99 | 57 | · | · | · | · | · | ·
COc1ccc(C(=O)NCCc2nnc(SCC(=O)Nc3ccccc3C(C)C)n2C)cc1 | 102 | 11 | 100 | 102 | 101 | 43 | · | · | · | · | · | ·
CC(=O)N1CCN(C(=S)NCc2ccccc2)CC1 | 257*[activator] | 6 | 106 | 110 | 138 | 16 | -2 | 99 | 102 | 97 | 97 | 94 | RGS-Gao=110*
CSc1ncccc1C(=O)Nc1nc2c(C)cccc2s1 | 109 | 13 | 102 | 101 | 104 | 4 | · | · | · | · | · | ·
